Where “and” joins values, the source holds several entries; their conditions need not be identical. Equal entries are not always repeated. The whole screen tested about 220,000 compounds, of which about 1,600 (0.73%) were called active. The sample holds actives, similar compounds and a random draw of the others, so the mix is not that of the screen.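 The calls were made as follows: active = mean inhibition across duplicate retests at 20 µM reaching about 50% (limit read from the data); inactive = the rest, inconclusive results apart.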

For orientation: inhibition means the change of the read-out against control, counted positive when it falls.

In this test the target is Runt-related transcription factor 1 (Homo sapiens) + Core-binding factor subunit beta (Homo sapiens) (UniProt Q01196+Q13951). Put plainly: inhibitors of RUNX1 Runt–CBFb-SMMHC binding, primary screen, biochemical, FRET, Cerulean-Runt, Venus-CBFb-SMMHC, uHTS (AID 1434).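 Also: 0% = DMSO wells and 100% = wells with excess untagged CBFb-SMMHC; inhibitors lower the FRET ratio by blocking Runt binding to CBFb-SMMHC.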 Conditions: Cerulean-Runt/Venus-CBFb-SMMHC FRET ratio 530/480, 1 h, at 20 µM, stronger effect = higher value.
Sequence of Runt-related transcription factor 1 (Homo sapiens) + Core-binding factor subunit beta (Homo sapiens) (Q01196 whole entry, looked up): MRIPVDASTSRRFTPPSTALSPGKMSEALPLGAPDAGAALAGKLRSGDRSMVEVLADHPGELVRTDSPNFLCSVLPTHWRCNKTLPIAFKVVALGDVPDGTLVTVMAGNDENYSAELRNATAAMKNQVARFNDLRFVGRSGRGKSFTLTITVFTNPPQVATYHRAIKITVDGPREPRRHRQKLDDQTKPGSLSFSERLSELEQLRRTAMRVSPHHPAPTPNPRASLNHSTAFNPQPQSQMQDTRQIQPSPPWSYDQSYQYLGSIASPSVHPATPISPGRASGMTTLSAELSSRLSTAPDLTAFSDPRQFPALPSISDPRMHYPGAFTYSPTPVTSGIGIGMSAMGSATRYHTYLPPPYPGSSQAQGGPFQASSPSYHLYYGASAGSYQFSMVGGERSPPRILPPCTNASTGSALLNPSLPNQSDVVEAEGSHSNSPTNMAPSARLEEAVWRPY
Sequence of Runt-related transcription factor 1 (Homo sapiens) + Core-binding factor subunit beta (Homo sapiens) (Q13951 whole entry, looked up): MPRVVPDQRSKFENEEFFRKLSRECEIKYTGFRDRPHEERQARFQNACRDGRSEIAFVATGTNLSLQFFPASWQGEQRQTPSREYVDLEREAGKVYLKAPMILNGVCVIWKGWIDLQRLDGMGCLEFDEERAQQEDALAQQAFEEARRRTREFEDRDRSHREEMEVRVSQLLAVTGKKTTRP

For `CC(C)(C)c1ccc(/C=C2\Oc3c(ccc(O)c3CN3CCN(CCO)CC3)C2=O)cc1`, the inhibition is 90.1% (active). Further, for the setting “retest duplicate average”, the inhibition was 70.6%.
`COC(=O)Cc1cc(=O)oc2c(C)c(O)ccc12`: the inhibition was 77.6% (active). In addition, the inhibition (retest duplicate average) was found to be 71.5%.
`Cc1nc(C(=O)NCc2ccccc2)sc1C1(C)CC(c2cccnc2)=NO1` (centres undefined): the inhibition is 0.2% (inactive).
Consider `CC/C(=N\NC(=O)c1ccccc1Cl)c1ccc(Br)s1`, for which the inhibition was -0.6% (inactive).
For the molecule `COC(=O)CCCC1=CC2=CC(=O)C(C)(OC(=O)c3cccs3)C(=O)C2=CN1CC(C)C` (centres undefined), the inhibition was -2.8% (inactive).
As for `O=C(CCc1n[nH]c(=O)[nH]c1=O)N/N=C/c1ccc(Br)o1`, the inhibition is -0.8% (inactive).
On the same count and under the same terms, under `CCOc1ccc2cc(C#N)c(SCC(=O)OC)nc2c1` stands -89.9% (inactive); under `O=C(CNC(=O)c1ccc(-c2ccccc2)cc1)OCc1ccc(Cl)cc1`, -1.6% (inactive); under `CCCCCCCC[n+]1cccc(C(=O)N2c3c(nc(N)[nH]c3=O)NC(C)C2C)c1` (centres undefined), 3.4% (inactive).
Take `CCn1c(=N)c(S(=O)(=O)c2ccc(F)cc2)cc2c(=O)n3ccccc3nc21`: the inhibition was -20.7% (inactive).
In the case of `COc1ccc(-c2cc3ccc(OCc4nn[nH]n4)cc3oc2=O)cc1`, the inhibition is 16.9% (inactive).
Same read-out and setting: then `COCCC(=O)Nc1ccc2c(c1)CN(C(=O)CCOC)CC2`, with -1% (inactive).
On to `CCOC(=O)CNC(=O)CSc1nnc(-c2cccc(OC)c2)n1CC`, for which the inhibition was 60.6% (active). Moreover, the inhibition (retest duplicate average) is 67.7%.
Consider `CC(C)(C)c1cc(C(=O)N/N=C/c2ccc([N+](=O)[O-])s2)n[nH]1`, for which the inhibition is -11.1% (inactive).
Still for that read-out and setting: under `CC(C)N(C)C(=O)CCc1nnc(CCc2c[nH]c3ccccc23)o1` stands -1.1% (inactive).
Turning to `N#Cc1c(C(F)(F)F)cc(-c2ccc(Cl)cc2)nc1SCC(=O)O`, the inhibition is 0.8% (inactive).
On to `Cc1c(Cc2ccccc2)c(=O)oc2cc(OCC(N)=O)ccc12`, for which the inhibition was 2.5% (inactive).
For the molecule `c1ccc2cc3c(NCCN4CCOCC4)ccnc3cc2c1`, the inhibition was 78.2% (active). Besides, for the setting “retest duplicate average”, the inhibition is 71.5%.
For `COc1ccc(CCn2c(=N)c(C(=O)NCc3ccco3)cc3c(=O)n4cccc(C)c4nc32)cc1`, the inhibition is 142% (active). Further, the inhibition (retest duplicate average) is 170%.
As for `Cc1cccn2c(=O)c3cc(C#N)c(=O)n(CCCN4CCOCC4)c3nc12`, the inhibition was 61.6% (active). Further, where the note is “retest duplicate average”, the inhibition came to 71.6%.
As for `Cc1cc(C)c2nc(-c3ccco3)cc(C(=O)O)c2c1`, the inhibition was 21.4% (inactive).
For `Cc1nn(C)c(C)c1S(=O)(=O)N1CCC(CO)(Cc2ccc(Cl)cc2)CC1`, the inhibition was 2.4% (inactive).
On the same count and under the same terms, then `N#C/C(C(=S)Nc1ccccc1)=C1/NN=C(N2CCOCC2)N1c1ccccc1`, with 25.1% (inactive).
On to `COc1ccc2c(c1)CCc1c(C(=O)N3CCCC3)noc1-2`, for which the inhibition was -2.4% (inactive).
Regarding `CCOC(=O)C1=C(c2ccccc2)NC(=S)NC1c1ccc(Cl)cc1` (centres undefined), the inhibition was -1.3% (inactive).
Same read-out and setting: under `CCCc1cc(=O)[nH]c(SCc2cc(=O)oc3c(C)c(C)ccc23)n1` stands 1.9% (inactive).
On to `CCN(CC)c1nc(-c2ccccc2)cc(C(F)(F)F)c1C#N`, for which the inhibition is 130% (active). In addition, where the note is “retest duplicate average”, the inhibition amounted to 57.3%.
On to `Cc1cc2oc(=O)cc(CN3CCN(S(=O)(=O)c4cccs4)CC3)c2cc1C(C)C`, for which the inhibition was -6.5% (inactive).
For the molecule `Cc1cccc(-n2ncc(C#N)c2-n2cccc2)c1`, the inhibition is -1.3% (inactive).
On the same count and under the same terms, then `CCCCN(C(=O)/C=C/c1ccco1)c1c(N)n(CC(C)C)c(=O)[nH]c1=O`, with 8.5% (inactive).
As for `CCOC(=O)Cc1csc(SCc2cc(=O)oc3cc(O)ccc23)n1`, the inhibition was 121% (active). In addition, the inhibition (retest duplicate average) stood at 114%.
`CCCC(=O)N1c2ccccc2NC2=C(C(=O)CCC2)C1c1ccc(F)cc1` (centres undefined): the inhibition is -4.3% (inactive).
With `NC(=O)c1c(Nc2nc3c(F)cccc3s2)sc2c1CCCC2`, the inhibition is 104% (active). The inhibition (retest duplicate average) came to 175%.
With `C/C(N)=C(/C#N)C(=O)COC(=O)CNS(=O)(=O)c1ccc(C)cc1`, the inhibition is -1.2% (inactive).
Turning to `Nc1c(C(=O)c2cccs2)sc2nsc(SCCN3CCCCC3)c12`, the inhibition was -179% (inactive).
In the case of `CC(C)=C1C2CCC1C1C(=O)N(NC(=O)c3ccco3)C(=O)C21` (centres undefined), the inhibition is -1.2% (inactive).
For the molecule `CN1CCNC(=O)C1CC(=O)N1CC=C(c2ccc(F)cc2)CC1` (centres undefined), the inhibition was -7.4% (inactive).
On the same count and under the same terms, then `c1ccc(-c2cc3c(NCC4COc5ccccc5O4)ncnc3s2)cc1` (centres undefined), with 8.3% (inactive); and `CNc1[nH]ncc1[N+](=O)[O-]`, with 7.1% (inactive).
On the same count and under the same terms, under `CCOC(=O)c1cc2n(c1N)-c1ccccc1C2=O` stands 2.2% (inactive).
As for `CSc1sc(C)cc1C1C(C#N)=C(N)N(c2cccnc2)C2=C1C(=O)CCC2` (centres undefined), the inhibition is 76.1% (active). Also, the inhibition (retest duplicate average) was found to be 73.7%.
For `O=C(CSc1nc2ccccc2o1)N/N=C/c1ccccc1C(=O)O`, the inhibition is 0.7% (inactive).
On the same count and under the same terms, under `O=c1[nH]c(=S)[nH]c2[nH]c(=S)[nH]c12` stands 45.1% (inactive); under `CCCCCCCN=C(C)c1ccccc1O`, -0.5% (inactive).
For `CCC(C)(C)n1nnnc1C(c1cccs1)N1CCN(c2nc3ccccc3s2)CC1` (centres undefined), the inhibition is -1% (inactive).
In the case of `COc1cccc2sc(Nc3nc(C)c(C(C)=O)s3)nc12`, the inhibition is 82.4% (active). In addition, where the note is “retest duplicate average”, the inhibition was 96.3%.
On to `C=CCSc1nc(N)cc(=O)[nH]1`, for which the inhibition was 0.7% (inactive).
Regarding `Cc1cc(NC(C)C)n2c(nc3ccccc32)c1C#N`, the inhibition is 31% (inactive).
As for `CCN1CCc2nc(NC(=O)c3cc(F)c(F)cc3Cl)sc2C1`, the inhibition was 52.5% (active). The inhibition (retest duplicate average) turned out to be 76.5%.
Consider `O=C(Nc1ccc2ccccc2c1)/C(=C\c1ccc2c(c1)OCO2)NC(=O)c1ccco1`, for which the inhibition is -21.7% (inactive).
Still for that read-out and setting: then `c1ccc(-n2cccc2)c(N2CCCCC2)c1`, with -0.7% (inactive); and `CC(C)c1ccc(Nc2ncccc2C#N)cc1`, with 2.1% (inactive).
As for `CCOC(=O)N1CC=C2C(C#N)=C(N)C(C#N)(C#N)[C@H](c3cccs3)[C@H]2C1`, the inhibition is -18.3% (inactive).
The same measure, in the same setting: under `CC(=O)c1sc(NC(=O)CCCOc2ccccc2C)nc1C` stands 0% (inactive); under `OC(COCC1COc2ccccc2O1)CN1CCN(c2ccc(F)cc2)CC1` (centres undefined), 0.5% (inactive).
Turning to `CCCCN(CCCC)CC(O)Cn1c2ccccc2c(=O)c2ccccc21` (centres undefined), the inhibition was 81% (active). Moreover, the inhibition (retest duplicate average) was found to be 70.6%.
For `CC(C)Cn1c(CCC(=O)O)ccc1-c1cccs1`, the inhibition was 179% (active). Also, where the note is “retest duplicate average”, the inhibition came out at 134%.
Turning to `CCc1ccc2oc(=O)cc(CN3CCCCC3C)c2c1` (centres undefined), the inhibition was -0.5% (inactive).
Same read-out and setting: then `Cc1onc(-c2c(Cl)cccc2Cl)c1C(=O)NNC(=O)c1c(-c2c(Cl)cccc2Cl)noc1C`, with -0.1% (inactive); and `COc1ccc(CCN=C2SCC(=O)N2Cc2ccccc2)cc1OC`, with -0.6% (inactive).
The same measure, in the same setting: then `Nc1nc(Nc2ccccc2)nc(NCCO)c1[N+](=O)[O-]`, with 0.8% (inactive).
On to `COc1cc(CNc2ncn[nH]2)ccc1OCc1ccccc1C`, for which the inhibition was -0.6% (inactive).
For the molecule `CCN1C(=O)/C(=C2/Sc3ccccc3N2CCCS(=O)(=O)O)SC1=S`, the inhibition was 82.6% (active) and 93.8% (active). Also, the inhibition (retest duplicate average) was 113% and 124%.
Turning to `CCO[C@H]1OC(C(=O)NCc2ccccc2)=C[C@@H](c2coc3ccccc3c2=O)[C@@H]1CCCO`, the inhibition was -0.8% (inactive).
For `COc1ccc(OCCCn2cccc2/C=C2/C(=N)N3OC(C)=CC3=NC2=O)cc1`, the inhibition was 0.8% (inactive).
On to `Nc1nc(CC(=O)CSc2ccc(Cl)cc2)nc(Nc2ccc(F)cc2)n1`, for which the inhibition was -7.5% (inactive).
The same measure, in the same setting: under `O=C1c2ccccc2S(=O)(=O)N1CC(O)Cn1c2ccccc2c2ccccc21` (centres undefined) stands 4.1% (inactive); under `CCOc1ccccc1C1C(C(=O)OC)=CN(C)C=C1C(=O)OC`, 42% (inactive); under `CC(C)c1cc(NCc2ccccn2)n2c(nc3ccccc32)c1C#N`, 29.3% (inactive).
Still for that read-out and setting: then `Cc1ccccc1Cn1c(=O)[nH]c2ccccc21`, with -2% (inactive).
For the molecule `N=c1oc2ccccc2cc1C(=O)N/N=C/c1ccccc1`, the inhibition is -6.4% (inactive).
On the same count and under the same terms, then `C=CCn1c(SCC(N)=O)nnc1-c1cc2c(s1)CCC(CC)C2` (centres undefined), with -3.6% (inactive).
Still for that read-out and setting: under `COc1cc(C(=O)NC(=S)NCc2ccco2)cc(OC)c1OC` stands 1.1% (inactive); under `COc1ccc(/C=C2\SC(=S)N(CC(=O)NNC(=O)c3ccncc3)C2=O)cc1`, -217% (inactive).
On to `Cc1cc(C)c2nc(N3CCCC3)c(C#N)cc2c1`, for which the inhibition is 65% (active). Under “retest duplicate average”, the inhibition worked out at 86.1%.
Turning to `Cc1ccc(C(=O)NCC(=O)OCC(=O)Nc2cccc(S(=O)(=O)N3CCCC3)c2)cc1C`, the inhibition was 0.1% (inactive).
Consider `COc1ccc(C(=O)N/N=C2\CCS(=O)(=O)c3ccc(F)cc32)cc1OC`, for which the inhibition was -4.7% (inactive).
As for `COc1ccc(O[C@H]2C=C[C@@H](c3ccccc3)O[C@@H]2CO/N=C/C[C@@H]2C=C[C@H](OC(C)=O)[C@@H](COC(C)=O)O2)cc1`, the inhibition was -12.9% (inactive).
Turning to `CC(C)n1c(-c2cccs2)nc2ccccc21`, the inhibition is 1.6% (inactive).
On to `Cc1cc2nc(C(F)(F)F)cc(-c3cccs3)n2n1`, for which the inhibition was -2.5% (inactive).
Same read-out and setting: under `CC(=O)COc1ccc2c(-c3ccccc3)cc(=O)oc2c1` stands 3.8% (inactive); under `O=C(COC(=O)/C=C/c1ccc2c(c1)OCO2)NC1CCS(=O)(=O)C1` (centres undefined), 0.9% (inactive).
For the molecule `CCC(C)(C)n1nnnc1CN1CCN(c2nc3ccc(C)cc3cc2C#N)CC1`, the inhibition is 54% (active). For the setting “retest duplicate average”, the inhibition turned out to be 79.1%.
Take `COc1cccc(C(=O)c2cc3ccc(O)cc3oc2=O)c1`: the inhibition is 165% (active). The inhibition (retest duplicate average) came to 194%.
For `O=c1oc2cc(O)ccc2cc1-c1ccc(F)cc1`, the inhibition was 61.6% (active). The inhibition (retest duplicate average) stood at 71.5%.
On to `O=C(Nc1cc2ccccc2oc1=O)C1CCCCC1`, for which the inhibition is -0.3% (inactive).
On the same count and under the same terms, under `Cn1c(CO)cnc1SCc1ccccc1` stands 3.5% (inactive).
The same measure, in the same setting: under `CCn1c(NC(=O)c2ccccc2)c(-c2cccs2)c(=O)c2ccccc21` stands 2.4% (inactive); under `O=C(CSc1ncn[nH]1)Nc1nsc(-c2ccccc2)n1`, 3.7% (inactive).
In the case of `CCOC(=O)c1cc2c(=O)n3ccccc3nc2n(CC(C)C)c1=NC(=O)c1c(-c2c(F)cccc2Cl)noc1C`, the inhibition is 81% (active). Moreover, the inhibition (retest duplicate average) amounted to 58.3%.
Consider `CCOC(=O)C1CCN(C(=O)C2(NC(=O)Nc3cccc(F)c3)CCCCC2)CC1`, for which the inhibition was -6.4% (inactive).
With `CC(=O)c1cc(C#N)c(SCC(=O)Nc2nccs2)nc1C`, the inhibition was -3.8% (inactive).
On to `CCOC(=O)C1=C(N)N(c2ccc(C)cc2)C2=C(C(=O)CCC2)C1c1cccs1` (centres undefined), for which the inhibition was -7.1% (inactive).
Still for that read-out and setting: under `CNC(=O)c1cccc2nc3ccccc3nc12` stands 9% (inactive).

For the origin of these results see PubChem BioAssay AID1434 (Sanford-Burnham Center for Chemical Genomics, 2008).
